This is a sample that favours compounds with a hit; in the whole collection about 1.3% have one here.
E coli Lon inh – inhibits E. coli Lon protease; P0A9M0; purified E. coli Lon protease, fluorescence polarization; inhibition, % at 7.94 µM; 0.42% of 360,000 active; in the data active = inhibition above about 13%, passing the limit was not always enough
Bcl-xL primary – inhibitors of human Bcl-xL. Q07817. inhibition, % at 10.9 µM. GST-Bcl-xL / FITC-Bim BH3 peptide fluorescence polarization. 0.7% of 320,000 active;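 active = inhibition above the mean of all tested compounds plus 3 SD, cutoff set per campaign, cut at about 30% in these data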;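 also: inhibitors lower millipolarization by displacing the labeled peptide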
Target sequence (Q07817 whole entry, looked up): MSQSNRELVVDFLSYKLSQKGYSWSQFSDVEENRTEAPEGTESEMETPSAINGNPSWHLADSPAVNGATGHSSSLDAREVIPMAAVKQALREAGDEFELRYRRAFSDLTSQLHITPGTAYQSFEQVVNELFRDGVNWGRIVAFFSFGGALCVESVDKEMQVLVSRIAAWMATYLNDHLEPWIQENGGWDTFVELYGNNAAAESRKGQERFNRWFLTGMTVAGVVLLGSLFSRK
Keap1-Nrf2 PPI – disrupts human Keap1 binding to Nrf2 peptide; Q14145; Keap1 Kelch-Nrf2 peptide fluorescence polarization, 1536-well; inhibition, % at 9.4 µM; 0.15% of 340,000 active; in the data active = inhibition above about 12%;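 also: human Keap1 Kelch domain with fluorescein labeled Nrf2 9mer peptide probe; higher means more block of Keap1 binding to Nrf2 peptide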
GLD-1 RNA inh – GLD-1-TGE RNA interaction inhibition (C. elegans); 0.44% of 320,000 active; inhibition, % at 5.96 µM; purified GLD-1 + fluorescein TGE RNA, fluorescence polarization;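 active = percent inhibition above a per-plate cutoff, the plate mean of test compounds plus 3 SD, cut at about 30% in these data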
C-LANA FP – inhibitors of KSHV LANA C-terminal domain DNA binding; MBP-C-LANA/FAM-LBS DNA binding, fluorescence polarization; inhibition, % at 9 µM; 0.078% of 340,000 active;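 active = highest replicate inhibition at or above 60% at 9 µM, even if other replicates fall short; inactive = all replicates below 60% inhibition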
MCL1-BIM inh – disrupts human MCL1 binding to BIM-BH3 peptide | Q07820 | GST-MCL1 / FITC-Bim-BH3 fluorescence polarization | inhibition, % at 10.9 µM | 0.68% of 320,000 active;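 active = inhibition above the mean inhibition of all tested compounds plus 3 SD, set per campaign, cut at about 40% in these data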;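 also: higher means more loss of mP so more displacement of Bim peptide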
Target sequence (Q07820 whole entry, looked up): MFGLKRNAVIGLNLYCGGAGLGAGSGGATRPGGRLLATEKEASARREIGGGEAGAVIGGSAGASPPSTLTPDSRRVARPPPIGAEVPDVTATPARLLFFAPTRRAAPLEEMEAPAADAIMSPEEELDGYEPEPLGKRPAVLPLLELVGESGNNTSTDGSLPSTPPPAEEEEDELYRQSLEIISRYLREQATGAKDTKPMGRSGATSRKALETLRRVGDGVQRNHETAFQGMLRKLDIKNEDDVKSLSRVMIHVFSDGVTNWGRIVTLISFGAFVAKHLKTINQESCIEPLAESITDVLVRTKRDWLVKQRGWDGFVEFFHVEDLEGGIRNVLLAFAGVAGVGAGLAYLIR
BCLXL inh confirm – counter-screen for MCL1 inhibitors: confirmation of human Bcl-xL inhibitors; shares compounds with MCL1-BIM inh; 54% of 1,700 active; inhibition, % at 10.9 µM; GST-Bcl-xL / FITC-Bim BH3 peptide FP binding;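 active = inhibition above a cutoff equal to the mean inhibition of all tested compounds plus 3 SD, cut at about 30% in these data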
MCL1 BIM confirm – MCL1-BIM-BH3 interaction inhibition, confirmation; 61% of 1,700 active; shares compounds with MCL1-BIM inh; GST-MCL1 / FITC-Bim-BH3 fluorescence polarization; AID 2168; inhibition, % at 10.9 µM;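 active = inhibition above the average of all tested compounds plus 3 SD, cut at about 40% in these data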
Numbers stand for hits; . = inactive; / = no result given; + = active, no number.

SMILES | E coli Lon inh | Bcl-xL primary | Keap1-Nrf2 PPI | GLD-1 RNA inh | C-LANA FP | MCL1-BIM inh | BCLXL inh confirm | MCL1 BIM confirm
O=C(COc1ccccc1C(=O)N/N=C\c1ccc(O)c(O)c1)N/N=C/c1ccc(O)c(O)c1 | . | . | . | . | . | 56.3 | 44.2 | 80.7
CC(=O)N1N=C(c2ccc(Cl)cc2)CC1c1ccco1 (stereo unspecified) | . | . | . | . | . | 40 | . | .
Cc1ccc(S(=O)(=O)NC(=O)NC2=NC(C)(C)N(c3ccc(Cl)c(Cl)c3)C(N)=N2)cc1 | . | / | / | / | / | / | / | /
CCSc1nc2sc3c(c2c(=O)[nH]1)CC(C)(CC)OC3 (stereo unspecified) | . | . | . | . | . | . | / | /
Cc1nnc(SCC(=O)Nc2sccc2C#N)s1 | . | . | . | . | . | 53 | . | .
CC(=O)OCC1=C(C(=O)O)N2C(=O)C(NC(=O)CCn3nc(C(F)(F)F)c(Br)c3C3CC3)C2SC1 (stereo unspecified) | . | . | . | . | . | 65.1 | . | 96.4
Nc1c(NCc2ccccc2F)c(=O)[nH]c(=O)n1Cc1ccccc1 | . | 86 | . | 93 | . | 97 | . | .
CC(C)OC(=O)c1sc2nc(-c3ccccc3)ccc2c1N | . | . | . | . | . | . | / | /
CCOC(=O)CC(NC(=O)CCc1c(C)nc2ncnn2c1C)c1ccc(C)cc1 (stereo unspecified) | . | . | . | . | . | . | / | /
Cc1nc2c([nH]1)C1(CCN(Cc3ccccc3)CC1)C(C#N)=C(N)O2 | . | 163 | . | 93 | . | + | 32 | 46
COC(=O)C1=C(CSc2nc3c(cc2C#N)CN(C)CC3)OC(N)=C(C#N)C1c1ccc(F)cc1 (stereo unspecified) | . | 57.8 | . | . | . | 74.0 | . | .
C/C(=C\c1ccccc1)C1Nc2cccc3cccc(c23)N1 | / | . | / | . | / | 41 | . | .
COc1cc(OC)cc(C(=O)Nc2ccc(S(=O)(=O)Nc3ncccn3)cc2)c1 | . | . | . | . | . | . | / | /
COC(=O)c1c(Cl)c2n3ccccc3c(C)c(-c3ccccc3)c-2c1C(=O)OC | . | 171.6 | . | 178.6 | . | + | 37.5 | .
COc1cc(N=Nc2ccccc2C(=O)O)ccc1O | . | . | . | . | . | . | / | /
COc1ccc(NC(=O)CN(C)C(=O)c2cccc(-n3cccc3)c2)cc1 | . | . | . | . | . | 48 | . | .
CC(=O)Nc1ccc(CN(C)c2c(C)nc3ccc(C(=O)N4CCN(c5ccccc5)CC4)cn23)cc1 | . | / | / | / | / | / | / | /
Cc1cc(C)n2c(=O)c3ccc(Cl)cc3nc2c1C#N | . | . | . | . | . | 51 | . | .
O=C(NCc1ccc2[nH]c3c(c2c1)CCCC3)c1ccc(S(=O)(=O)N2CCOCC2)cc1 | . | . | . | . | . | . | / | /
CN(C)c1ccc(/C=C(\C#N)C(=O)NCc2ccco2)cc1 | / | . | / | . | / | . | / | /
Cc1cc(C)n(-c2nc3ccccc3nc2Nc2ccc3[nH]c(=O)[nH]c3c2)n1 | . | 79 | . | 65 | . | 54 | 43 | .
CCOC(=O)C(C(=O)OCC)c1cc(Br)c2noc3c2c1C(=O)c1ccccc1-3 | . | 176 | . | 171 | . | 196 | 145 | 148
c1coc(Cn2nnnc2CN2CCN(C3CCCC3)CC2)c1 | . | . | . | . | . | 40.4 | . | .
CSc1nnc(N2C(=O)C(O)=C(C(=O)c3ccco3)C2c2ccc(F)cc2)s1 (stereo unspecified) | . | 80 | . | 83 | . | 71 | 43 | 55
COc1ccc(C(=O)n2nnc3ccccc32)cc1OC | . | . | . | . | . | . | / | /
SMILES | E coli Lon inh | Bcl-xL primary | Keap1-Nrf2 PPI | GLD-1 RNA inh | C-LANA FP | MCL1-BIM inh | BCLXL inh confirm | MCL1 BIM confirm
O=C(O)/C(=C\c1ccc(Cl)c([N+](=O)[O-])c1)c1ccc(S(=O)(=O)N2CCCC2)s1 | . | . | . | . | . | 43 | . | 49
Cc1ccc2ccccc2c1C(O)c1ncc(-c2ccc(Cl)cc2)[nH]1 (stereo unspecified) | . | / | / | / | / | / | / | /
C=CCn1c(C)cc(C(=O)CSc2n[nH]c(N)n2)c1C | . | . | . | . | . | 46.9 | . | .
CCOC(=O)C1=NOC2(C1)C(=O)Nc1c(Cl)cccc12 (stereo unspecified) | . | / | / | / | / | / | / | /
Cc1ccc2cccc(OCc3ccccc3)c2n1 | . | . | / | . | / | . | / | /
N#CC1=C2N=C(N)c3ccccc3N2C2=C(C(=O)CCC2)C1c1ccc(Cl)cc1 (stereo unspecified) | . | . | . | . | . | . | / | /
CC(=O)NN1C(=O)/C(=C\c2ccc(Br)o2)SC1=S | . | 33 | . | . | . | 71 | . | .
Cc1cccc2cc3c(N)c(C(=O)N4CCc5ccccc54)sc3nc12 | . | . | . | . | . | . | / | /
COc1ccc(Cn2c(C)nc3c(c2=O)c2nc4ccccc4nc2n3Cc2ccco2)cc1 | . | / | . | / | . | / | / | /
Cc1ccc(-c2ccc(/C=C(\C#N)C(N)=S)n2C)cc1 | . | 67 | . | . | . | 68 | . | .
Cc1ccc(-c2nc3s/c(=C\c4ccco4)c(=O)n3n2)cc1 | . | . | . | . | . | . | / | /
CCCCCOC(=O)Nc1ccc(S(=O)(=O)Nn2cnnc2)cc1 | . | . | . | . | . | . | / | /
CCCCCCCCCC(=O)O | . | / | . | . | . | / | / | /
O=C(c1cc(-c2ccco2)nn1-c1cccc(Cl)c1)N1CCCCC1 | . | . | . | . | . | 70 | . | 65
O=C(COC(=O)c1ccccc1O)NCCc1c[nH]c2ccccc12 | . | / | . | . | . | / | / | /
COc1ccccc1NC(=O)N1CCc2[nH]c3ccc(F)cc3c2C1 | . | 52 | . | 51 | . | 50 | . | .
O=C(O)c1cccc2c1C(=O)c1ccc(N3CCCC3)cc1S2(=O)=O | 48 | 112 | . | 80 | . | 131 | 104 | 122
CN(C)CCP(=O)(c1ccccc1)c1ccccc1 | . | . | . | . | . | . | / | /
COc1ccc(CC(=O)N2CCCC2)c(OC)c1 | . | . | . | . | . | . | / | /
Cc1cc2c(o1)CC(C)(C)CC2=O | . | . | . | . | . | . | / | /
COc1ccc(CCNc2c(N)n(Cc3ccccc3)c(=O)[nH]c2=O)cc1OC | . | 71 | . | 79 | . | 96 | 74 | 85
CN(C)c1ccc(/C=C2\SC(=O)N(CC(O)Cn3c4ccccc4c4ccccc43)C2=O)cc1 (stereo unspecified) | . | 133.0 | . | 133.4 | . | 79.7 | . | .
COc1ccc([N+](=O)[O-])cc1NC(=O)C(C)OC(=O)CC1CCCC1 (stereo unspecified) | . | . | . | . | . | . | / | /
CCOC(=O)c1c[nH]c2nc(C)ccc2c1=O | . | 78 | . | 61 | . | 85 | 70 | 89

Source: PubChem
